Compound activity from PubChem.
DAX1 inh-1: DAX1 (NR0B1) inhibition, primary screen. AID 652010. actives 1.1% (n = 370,000). inhibition, % at 6.8 µM. HEK293T StAR-luciferase reporter, SF-1/DAX-1 repression relief;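 active = inhibition above the mean over all tested compounds plus 3 SD, cut at about 3.6% in these data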;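 note: 0% = DAX-1 cells with DMSO and 100% = cells lacking DAX-1 with DMSO; higher inhibition means more luminescence from relief of DAX-1 repression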
DAX1 inh-2: inhibits human nuclear receptor DAX1. P51843. HEK293 Gal4-DAX1 luciferase reporter, luminescence. inhibition, % at 6.75 µM. actives 0.99% (n = 340,000). AID 504766;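 active = inhibition above the mean over all tested compounds plus 3 SD, cut at about 4.2% in these data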;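 note: 0% = DAX1-transfected cells with DMSO and 100% = empty-vector control cells with DMSO; inhibition shows as a rise in luminescence from relieved DAX1 repression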
Target sequence (P51843 207-470 limits assumed): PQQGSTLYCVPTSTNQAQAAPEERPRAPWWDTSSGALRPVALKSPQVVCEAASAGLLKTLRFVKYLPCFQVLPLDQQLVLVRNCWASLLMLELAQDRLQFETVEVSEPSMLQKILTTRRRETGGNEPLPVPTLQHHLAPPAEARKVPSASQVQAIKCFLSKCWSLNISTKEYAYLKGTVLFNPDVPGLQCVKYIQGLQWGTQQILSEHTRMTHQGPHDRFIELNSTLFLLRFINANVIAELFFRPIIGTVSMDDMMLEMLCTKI
hcDAF12 agonist: activators of H. contortus DAF-12 nuclear receptor. HEK293 hcDAF-12 lit1-tk-luc reporter, luminescence; 0% DMSO, 100% Δ7-dafachronic acid. activation, % at 6.8 µM. actives 1.4% (n = 370,000);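 active = activation above the mean of all tested compounds plus 3 SD, cut at about 5.5% in these data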;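 note: 100% = response to 3 µM Δ7-dafachronic acid high control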
AHR activator: activates the human aryl hydrocarbon receptor; P35869; activation, % at 5 µM; actives 2.5% (n = 320,000); AHR-responsive luciferase reporter cells, luminescence; in the data active = activation above about 47%;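 note: 0% = vehicle wells and 100% = reference agonist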
hgDAF12 agonist: activates the H. glycines DAF-12 receptor ligand-binding domain; HEK293 GAL4-hgDAF12 UAS-luciferase reporter, agonist luminescence; normalized to butyrate control; activation, % at 6.8 µM; actives 1.8% (n = 370,000); AID 687014;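 active = activation above a cutoff set at the mean of all screened compounds plus 3 SD, cut at about 10% in these data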;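 note: 0% = DMSO wells and 100% = sodium butyrate wells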
ssDAF-12 act: S. stercoralis DAF-12 activation, primary screen | HEK293 ssDAF-12/GRIP1 lit1-tk-luc reporter, luminescence; % of 3 µM dafachronic acid response | AID 652126 | activation, % at 6.8 µM | actives 1% (n = 370,000);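 active = activation above the mean over all tested compounds plus 3 SD, cut at about 0.9% in these data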;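 note: 0% = DMSO-only wells and 100% = 3 µM delta7-dafachronic acid wells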
AHR act cf: human AHR activation, confirmation; shares compounds with AHR activator; AID 2845; activation, % at 9 µM; human cells, AHR-responsive luciferase reporter, luminescence; actives 87% (n = 2,300); in the data active = activation above about 49%;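 note: HepG2 hepatoma cells carrying a DRE-driven firefly luciferase reporter; 0% = vehicle wells and 100% = reference agonist wells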
PXR counter: counter-screen for AHR activators: human PXR activators | AID 434939 | activation, % at 11.6 µM | cell-based PXR reporter, luciferase luminescence | actives 88% (n = 2,300) | shares compounds with AHR activator; in the data active = activation above about 11%;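 note: human hepatoma DPX-2 cells expressing full-length human PXR; 0% = DMSO and 100% = reference agonist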
Target sequence (O75469 whole entry, looked up): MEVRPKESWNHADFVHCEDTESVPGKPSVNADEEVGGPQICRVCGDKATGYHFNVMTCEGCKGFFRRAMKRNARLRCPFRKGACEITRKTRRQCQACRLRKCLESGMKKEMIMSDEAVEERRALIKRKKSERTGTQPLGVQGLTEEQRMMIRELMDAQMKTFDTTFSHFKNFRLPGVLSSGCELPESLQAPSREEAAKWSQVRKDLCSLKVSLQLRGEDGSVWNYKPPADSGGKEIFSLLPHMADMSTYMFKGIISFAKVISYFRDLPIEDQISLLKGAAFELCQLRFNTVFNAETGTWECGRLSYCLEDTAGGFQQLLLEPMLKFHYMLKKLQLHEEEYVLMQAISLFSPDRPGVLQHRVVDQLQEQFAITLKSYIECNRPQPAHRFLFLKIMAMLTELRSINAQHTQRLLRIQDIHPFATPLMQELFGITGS
DAX1 conf: NR0B1 (human) inhibition, confirmation; inhibition, % at 6.8 µM; shares compounds with DAX1 inh-1; actives 87% (n = 2,400); AID 652134; HEK293T StAR-promoter luciferase reporter, SF-1/DAX-1 repression;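 active = inhibition above the average of every tested compound plus 3 SD, cut at about 3.8% in these data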;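 note: 0% = DAX-1 cells with DMSO and 100% = no DAX-1 control cells with DMSO; active compounds raise luminescence by relieving repression of the StAR reporter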
SF1 mutant ctr: nonselective inhibitor or artifact in SF-1 mutant DAX1 counter-screen; shares compounds with DAX1 inh-1; HEK293 StAR-luciferase, SF-1 AF2 mutant, luminescence; inhibition, % at 6.8 µM; actives 78% (n = 2,400); AID 652136;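 active = inhibition above the mean of all tested compounds plus 3 SD, cut at about 3% in these data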;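 note: 0% = DAX-1 transfected cells with DMSO and 100% = cells without DAX-1 with DMSO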
LXR ag: activates human LXR-beta, counter-screen for hcDAF-12 agonists; AID 743027; HEK293 Gal4-LXR tk-luc reporter, luminescence, 24 h; normalized: DMSO 0%, positive control 100%; activation, % at 6.8 µM; shares compounds with hcDAF12 agonist; 3,400 tested, under 10 active;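 active = mean percent activation of the reporter above a cutoff set as the average over tested compounds plus their standard deviation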
hcDAF12 ag: hcDAF-12 agonism, confirmation assay; activation, % at 6.8 µM; HEK293 hcDAF-12 lit1-tk-luc reporter, luminescence; % of Δ7-dafachronic acid response; shares compounds with hcDAF12 agonist; AID 743032; actives 61% (n = 3,400);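 active = mean activation across triplicate tests above the threshold derived from the earlier primary screen, cut at about 5.5% in these data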;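 note: 0% = DMSO only wells and 100% = 3 µM Δ7-dafachronic acid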
hgDAF12 conf: confirmation of H. glycines DAF-12 agonists | activation, % at 6.8 µM | shares compounds with hgDAF12 agonist | actives 80% (n = 3,300) | HEK293 GAL4-hgDAF12 luciferase reporter, agonist mode; percent of butyrate response;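 active = mean activation over triplicate wells above the hit cutoff derived from the earlier primary screen, cut at about 11% in these data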;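 note: 0% = DMSO low control and 100% = 2 mM sodium butyrate high control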
LXRb DAF12 ctr: counter-screen for DAF-12 agonists: agonists of human LXR-beta. shares compounds with hgDAF12 agonist. HEK293 Gal4-LXR luciferase reporter, 24 h. activation, % at 6.8 µM. 3,300 tested, under 10 active. AID 743051;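 active = mean activation of the triplicate above a set limit carried over from the primary screen, none filed active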
Active calls of the source: *; · = no result shown. Hits are enriched below; roughly 5.7% of the tested compounds scored in any of these assays.

SMILES	DAX1 inh-1	DAX1 inh-2	hcDAF12 agonist	AHR activator	hgDAF12 agonist	ssDAF-12 act	AHR act cf	PXR counter	LXR ag	hcDAF12 ag	others
CCc1ccc2oc(-c3cccc(N)c3)nc2c1	4.3*	-1	16*	83*	16*	3.3*	90*	12*	2	14*	hgDAF12 conf=24*;LXRb DAF12 ctr=1
O=C(/C=C/c1c[nH]c2ccccc12)c1ccccc1	1	2	5	93*	16*	1	105*	28*	·	·	hgDAF12 conf=20*;LXRb DAF12 ctr=1
CSCCC(NC(=O)c1ccc(Cl)cc1)C(=O)OCC(=O)NCc1ccco1 (centres undefined)	1	-1	1	2	0	-1	·	·	·	·
O=C(Nc1ccc2c(c1)CCC2)Nc1ccc2c(c1)OCO2	1	2	1	85*	14*	-1	52*	43*	·	·	hgDAF12 conf=14*;LXRb DAF12 ctr=1
COc1cccc(/C=C/c2ccc3cccc(O)c3n2)c1	0	1	9.0*	83*	14*	1.5*	120*	22*	2	8.5*	hgDAF12 conf=24*;LXRb DAF12 ctr=1
O=C(O)CCCN1C(=O)c2cccc3cccc(c23)C1=O	0	0	0	-3	-1	-1	·	·	·	·
Cn1c(C(=O)Nc2ccc3c(c2)OCO3)cc2sccc21	5.5*	4.8*	14*	89*	17*	2.5*	139*	109*	1	16*	DAX1 conf=11*;SF1 mutant ctr=7.0*;hgDAF12 conf=19*;LXRb DAF12 ctr=1
Cn1ccsc1=NC(=O)c1ccc(Cl)cc1	4.6*	1	9.4*	88*	14*	1.1*	126*	25*	1	7.9*	DAX1 conf=8.9*;SF1 mutant ctr=7.7*;hgDAF12 conf=12*;LXRb DAF12 ctr=0
COc1cc(C2Nc3ccccc3C(=O)N2c2ccc(Cl)cc2)c(Cl)cc1OCC(=O)O (centres undefined)	4.0*	3	5	116*	14*	1	89*	15*	·	·	hgDAF12 conf=9;LXRb DAF12 ctr=1
CC(C)(C)NC(=O)Cn1c(=O)c(=O)n(Cc2ccccc2)c2ccc(Cl)cc21	0	0	1	1	-5	-2	·	·	·	·
Fc1ccccc1/C=C/c1ccc2ccccc2n1	5.8*	-4	20*	89*	15*	2.2*	74*	7	1	13*	DAX1 conf=14*;SF1 mutant ctr=3.5*
Fc1ccccc1-c1nc(-c2ccc(Br)o2)no1	3	2	17*	102*	21*	2.3*	143*	31*	2	17*
c1ccc(-c2csc(Nc3ccccn3)n2)cc1	2	3	14*	139*	18*	2.7*	131*	16*	2	17*
O=C(Nc1ccc(Cl)cn1)c1cc2ccccc2o1	4.8*	2	13*	110*	14*	2.7*	72*	8	1	16*	DAX1 conf=14*;SF1 mutant ctr=6.8*;hgDAF12 conf=20*;LXRb DAF12 ctr=1
NC(=O)C[n+]1cccc(/C=N/O)c1	-1	0	-1	4	0	-2	·	·	·	·
Cc1cc(C(=O)NCC(=O)OC(C(=O)Nc2cc(C(F)(F)F)ccc2Cl)c2ccccc2)ccc1[N+](=O)[O-] (centres undefined)	-1	-1	-1	-6	-1	-1	·	·	·	·
O=C(CSc1nc2ccccc2c(=O)n1-c1ccccc1)N/N=C/C=C/c1ccccc1[N+](=O)[O-]	1	-1	1	-5	2	-1	·	·	·	·
CCOc1ccc2oc(C(=O)Nc3nccs3)c(C)c2c1	7.2*	2	5.9*	107*	14*	0	162*	23*	·	·	DAX1 conf=15*;SF1 mutant ctr=7.5*;hgDAF12 conf=21*;LXRb DAF12 ctr=1
COc1ccc(OC)c(C2=NNC(=NCc3ccc4c(c3)OCO4)SC2)c1	-1	-1	1	6	-1	-2	·	·	·	·
COC(=O)c1ccccc1NC(=O)c1cc2n(n1)C(C(F)F)CC(C(F)F)N2 (centres undefined)	0	0	-1	-5	-3	-1	·	·	·	·
CCOC(=O)C1(C)CCCN1C(=O)c1c(F)cccc1F (centres undefined)	0	·	2	·	6	-2	·	·	·	·
O=C(Nc1ccc2c(c1)OCO2)c1ccc(Br)s1	4.3*	2	13*	131*	25*	1.6*	93*	25*	2	15*	hgDAF12 conf=22*;LXRb DAF12 ctr=1
Cc1cc(NCCOCCO)n2ncc(-c3ccc(Cl)cc3)c2n1	3.7*	4	6.7*	126*	10	1.0*	142*	28*	1	6.8*
Nc1no[n+]([O-])c1-c1ccccc1	0	-1	-1	-2	0	-1	·	·	·	·
Nc1nc(Nc2cccc(F)c2)nc2ccccc12	1	3	6.1*	83*	14*	0	75*	35*	·	·	hgDAF12 conf=16*;LXRb DAF12 ctr=1
SMILES	DAX1 inh-1	DAX1 inh-2	hcDAF12 agonist	AHR activator	hgDAF12 agonist	ssDAF-12 act	AHR act cf	PXR counter	LXR ag	hcDAF12 ag	others
Cc1c(C(=O)Nc2ccc(N3CCOCC3)cc2)oc2ccccc12	1	1	11*	85*	5	0	131*	19*	1	8.6*
Cc1ccc(CCNC(=O)C2CC(c3ccccc3[N+](=O)[O-])=NO2)cc1 (centres undefined)	0	1	2	10	2	0	·	·	·	·
O=C(O)c1ccc(N/N=C/C2=Cc3ccccc3OC2)cc1	4.1*	11*	3	122*	19*	0	83*	18*	·	·	hgDAF12 conf=16*;LXRb DAF12 ctr=0
COc1ccc(CCn2c(C3CCCCC3)nc3c(c(=O)c4ccccc4n3C)c2=O)cc1OC	0	1	-2	3	-4	-2	·	·	·	·
CCCc1nnc(NC(=O)c2oc3ccccc3c2COCC)s1	0	-1	0	·	1	-1	·	·	·	·
CN(C)CCCN(C(=O)/C=C/c1cccs1)c1nc2ccc(F)cc2s1	-1	0	-1	3	-4	-1	·	·	·	·
